The full list was thinned out, with hits kept by preference.
YB-1 expr inh: YB-1 expression inhibition; 30,000 compounds, 0.37% hits; U2OS, qRT-PCR YB-1 vs CDIP delta delta Cp, 16 h; active compounds read high; zero = DMSO, each unit about twofold; delta delta Cp (YB-1 minus CDIP) (test concentration not listed);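 active = delta delta Cp rounded down to an integer at or above 3, about 3 SD of DMSO wells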;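 note: higher means less YB-1 transcript or more CDIP transcript relative to DMSO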
Hedgehog inh: blocks Sonic Hedgehog signaling. AID 2313. 22,000 compounds, 2.1% hits. inhibition, % (test concentration not listed). Shh-LIGHT2 Gli-luciferase reporter, 30 h;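 active = mean inhibition across valid replicates above about 65%, limit read from the data; inconclusive = mean under the limit, yet half or more replicates past it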;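 note: pathway switched on by Shh-conditioned medium diluted 1 in 25 in low serum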
PD-1 reverse act: reversal of PD-1 mediated T-cell inhibition. primary human CD4 T cells, PD-L1 beads, CellTiter-Glo 96 h. activation, % (test concentration not listed). 29,000 tested, under 10 active; call rule not given here;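 note: 0% = median vehicle wells and 100% = positive control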
MITF inhib: inhibitors of MITF | TRPM1 promoter luciferase, luminescence, 24 h | inhibition, % (test concentration not listed) | 37,000 compounds, 0.28% hits | AID 2240; in the data active = inhibition above about 85%; inconclusive = no clear call, values can overlap the other calls; inactive = below about 68%;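 note: human melanocyte line stably carrying TRPM1 promoter luciferase reporter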
* hit, by the source's call; ? = inconclusive; · = no result given.

SMILES	YB-1 expr inh	Hedgehog inh	PD-1 reverse act	MITF inhib
CS(=O)(=O)c1sc(NC(=O)Nc2ccc(Cl)cc2)c2c1C=CCC2	-0.41	106*	0	47
C[C@@H]1CN([C@@H](C)CO)C(=O)c2cccc(NC(=O)c3cnccn3)c2O[C@@H]1CN(C)CC1CCCCC1	-0.68	-98	1	2
CCc1ccc(-n2c(SCC(=O)Nc3ccc(F)cc3)nnc2-c2ccncc2)cc1	·	·	-2	-5
COc1cc2c(cc1O)CCC1C2CC[C@@]2(C)C1CC[C@@H]2O (stereo partly specified)	0.29	91*	-9	19
C[C@@H]1CN([C@H](C)CO)C(=O)CCCn2nncc2CO[C@H]1CN(C)C(=O)Nc1ccccc1	-0.2	·	·	·
O=C(O)C1=C[C@@H](c2ccccc2)C[C@@H](OCc2ccc(CO)cc2)O1	-0.23	·	·	·
CCN(CC(=O)Nc1ccc(I)cc1)S(=O)(=O)c1ccc(C)cc1	·	·	·	12
O=C1CC(C2CCCO2)C(=O)N1c1cccc(C(F)(F)F)c1 (stereo unspecified)	5.8*	-6	1	4
O=C1C[C@H](c2ccccc2)Oc2c(Cc3ccccc3O)c(O)cc(O)c21	-0.56	-25	-1	92*
COc1ccc(S(=O)(=O)Nc2ccc3c(c2)C(=O)N([C@@H](C)CO)C[C@H](C)[C@@H](CN(C)C(=O)Nc2ccccc2)O3)cc1	-0.71	·	1	-12
C[C@H](CO)N1C[C@H](C)[C@H](CN(C)C(=O)Nc2ccc(F)cc2)Oc2ccc(NC(=O)Nc3ccc(C(F)(F)F)cc3)cc2C1=O	-0.12	69*	-3	49
C=C(C(=O)O)[C@@H]1CC[C@@]2(C)CCC=C(C)[C@@H]2C1	-0.12	-8	-1	-7
COc1cc(CO)ccc1OCc1cccc(C(=O)O)c1	·	·	2	93*
Cc1ccc(S(=O)(=O)N(C)C[C@@H]2Oc3c(NS(=O)(=O)c4c(C)noc4C)cccc3C(=O)N([C@@H](C)CO)C[C@@H]2C)cc1	-0.5	89*	·	-1
CC1(C)CC(=O)C=C(Sc2nc3ccccc3o2)C1	1.4	87*	-37	77
CCOC(=O)c1cnc2c(cnn2CC)c1NN=C(C)C	4.9*	-36	-1	-12
COc1ccc(OC)c(NC(=O)c2ccc(CSc3ncnc4nc[nH]c34)cc2)c1	0.082	68*	1	33
CNC[C@@H]1Oc2ccc(NC(=O)C3CC3)cc2CC(=O)N([C@H](C)CO)C[C@@H]1C	-0.004	-19	·	-3
Cc1ccc(S(=O)(=O)N(C)C[C@@H]2Oc3c(NC(=O)Nc4ccc5c(c4)OCO5)cccc3C(=O)N([C@@H](C)CO)C[C@H]2C)cc1	-0.28	-44	·	-5
C/C=C/C/C=C/CCC(=O)[C@H]1O[C@H]1C(N)=O	0.16	78*	·	101*
C[C@@H]1CN([C@H](C)CO)C(=O)Cc2cc(NC(=O)Cc3ccccc3)ccc2O[C@H]1CN(C)C(=O)Nc1ccccc1	0.19	-21	1	-19
COC(=O)CCCCCCC(=O)NN=C1CCCCCCC1	-0.18	·	·	·
Cc1cccc(OCC(=O)Nc2cccc(-c3nc4ccccc4s3)c2)c1	·	·	0	-14
COc1ccc([N+](=O)[O-])cc1NC(=O)CN(c1ccc(C)cc1)S(C)(=O)=O	·	·	0	-15
C[C@H](CO)N1C[C@H](C)[C@H](CN(C)C)Oc2ccc(NC(=O)Nc3cccc4ccccc34)cc2CC1=O	-0.017	-2	1	-8
CC1=CC(C)C2(COC(=O)Nc3ccccc3)COC(c3cccnc3)C1C2C (stereo unspecified)	-0.33	92*	0	53
COc1cc(CO)ccc1OCC(=O)Nc1ccccc1F	·	·	1	-42

High-throughput results from PubChem BioAssay.
